# Source: article PMC4336329 (PLoS ONE, 2015)
# About 14,000 (4.5%) of roughly 310,000 compounds showed an effect of 50% or more. The effect is printed as a negative number. This is one part of a sample in which strong results are shown more often than they occur.
# Biological target: human ether-à-go-go-related gene (hERG) potassium channel (human, UniProt Q12809)
# Assay: primary screen, population patch clamp on CHO cells stably expressing hERG; higher = less effect of the substance
# 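Also: peak tail current of the secondary pulse compared with the same well before compound.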
# Sequence of human ether-à-go-go-related gene (hERG) potassium channel (Q12809 whole entry, looked up): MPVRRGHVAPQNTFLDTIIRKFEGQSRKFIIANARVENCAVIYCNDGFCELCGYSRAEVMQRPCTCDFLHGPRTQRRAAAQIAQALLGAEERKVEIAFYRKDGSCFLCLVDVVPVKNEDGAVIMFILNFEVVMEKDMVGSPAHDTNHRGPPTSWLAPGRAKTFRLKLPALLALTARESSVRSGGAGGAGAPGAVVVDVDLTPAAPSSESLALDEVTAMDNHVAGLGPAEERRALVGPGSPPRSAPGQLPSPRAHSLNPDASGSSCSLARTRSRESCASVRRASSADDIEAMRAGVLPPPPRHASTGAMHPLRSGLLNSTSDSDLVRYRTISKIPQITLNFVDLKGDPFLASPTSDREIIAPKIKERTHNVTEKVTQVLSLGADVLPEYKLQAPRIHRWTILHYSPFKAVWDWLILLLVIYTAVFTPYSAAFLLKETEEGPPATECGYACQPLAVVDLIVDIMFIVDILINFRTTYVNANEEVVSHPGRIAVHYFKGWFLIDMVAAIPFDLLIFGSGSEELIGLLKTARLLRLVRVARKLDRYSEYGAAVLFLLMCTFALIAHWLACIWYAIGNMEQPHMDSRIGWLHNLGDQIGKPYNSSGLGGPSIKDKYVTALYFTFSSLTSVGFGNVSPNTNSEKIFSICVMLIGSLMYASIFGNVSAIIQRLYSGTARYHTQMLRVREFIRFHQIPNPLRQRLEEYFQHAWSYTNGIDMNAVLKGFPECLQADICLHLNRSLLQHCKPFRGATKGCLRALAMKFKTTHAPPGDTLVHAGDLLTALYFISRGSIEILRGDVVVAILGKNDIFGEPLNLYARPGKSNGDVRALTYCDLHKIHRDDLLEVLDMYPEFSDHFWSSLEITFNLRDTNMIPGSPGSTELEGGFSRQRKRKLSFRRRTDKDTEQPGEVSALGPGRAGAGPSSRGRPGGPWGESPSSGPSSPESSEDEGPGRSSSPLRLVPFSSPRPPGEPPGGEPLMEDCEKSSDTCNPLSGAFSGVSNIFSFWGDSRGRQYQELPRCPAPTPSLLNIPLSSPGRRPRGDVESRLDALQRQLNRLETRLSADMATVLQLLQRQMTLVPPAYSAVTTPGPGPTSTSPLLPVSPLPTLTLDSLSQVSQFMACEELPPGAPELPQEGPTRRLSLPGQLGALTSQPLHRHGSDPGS
row,SMILES,"hERG current change (%, negative = inhibition) at 10uM [%]"
1,O=C1CN(C(=O)c2ccccc2)C(c2ccccc2)c2cc(F)ccc2N1 (stereo not drawn),-75.1
2,Cc1ccc(N(CC(=O)NCc2ccc(F)cc2)S(=O)(=O)c2c(C)nn(C)c2C)cc1,-24.5
3,CCNC(=O)c1c(O)c2ccccc2[nH]c1=O,-62.5
4,CCN1C(N(C)CCc2cccs2)=N[C@@H](c2ccccc2)C(C(=O)OC)=C1C,-53.8
5,Cn1c(CCN2CCN(c3ccccn3)CC2)nc2cc(NC(=O)COc3ccccc3)ccc21,-72.5
6,CCOC(=O)C1=C(COC(=O)COc2ccc(C(=O)CC)cc2)NC(=O)NC1C (stereo not drawn),-25.5
7,CC(Sc1nnc(C2CCCCC2)n1N)C(=O)NCc1ccc2c(c1)OCO2 (stereo not drawn),3.2
8,COC(=O)C1=C(C(=O)OC)[C@@H]2N(C)c3ccc(OC)cc3[C@@]23C[C@@H](C(=O)OC)N(C(=O)COCc2ccccc2)C3=N1,-55
9,O=C(C(Cc1ccccc1)n1cccc1)N1CCCCCC1 (stereo not drawn),12.1
10,Cc1ccc(C2(O)CN(c3ccccc3)C3=[N+]2CCS3)cc1.[Br-] (stereo not drawn),-32.6
11,Cn1c(CCN2CCN(c3ccccn3)CC2)nc2cc(NC(=O)COc3ccc([N+](=O)[O-])cc3)ccc21,-5.69
12,CC(C)c1nc2cc(C(=O)N(C)Cc3ccc(F)cc3)ccc2o1,1.04
13,Br.COc1c2c(cc3c1OCO3)CCN(C)C2,0.899
14,Cc1ccc(CN2CCN(/N=C\C=C\c3ccccc3)CC2)cc1,-72.2
15,Cc1cc(C)nc(SCc2nnc(SCC(N)=O)o2)n1,15.7
16,c1ccc(Cn2nnnc2CN2CCN(Cc3ccc4c(c3)OCO4)CC2)cc1,-61.1
17,CCCCCCSc1ccc([C@@H]2[C@H]3C(=O)N(C)C(=O)[C@H]3[C@]3(C(=O)OC)CCCCN23)cc1.O=C(O)C(F)(F)F,-10.9
18,Cc1ccc(CN2CC(C(=O)N3CCN(S(=O)(=O)c4c(F)cccc4F)CC3)CC2=O)cc1 (stereo not drawn),-2.83
19,CCn1cc(CN2CCc3c([nH]c4ccccc34)C2c2cccc(OC)c2)c(C)n1 (stereo not drawn),-57.3
20,CN(C)CCCN(C(=O)c1ccc2c(c1)CCCC2)c1nc2c(F)cccc2s1.Cl,-70
21,Cn1nnnc1SCC(=O)Nc1ccc(S(=O)(=O)N2CCOCC2)cc1,3.21
22,O=C(O)c1cc(NS(=O)(=O)c2ccc(NCc3ccccc3)c([N+](=O)[O-])c2)cc(C(=O)O)c1,20.9
23,Cn1c(SCC(=O)N2CCCCC2)nc2cccnc21,22.2
24,O=C(NCCc1nc2ccccc2[nH]1)/C(=C/c1ccco1)NC(=O)c1ccco1,-17.3

row,SMILES,"hERG current change (%, negative = inhibition) at 10uM [%]"
1,CC1=C(C(=O)Nc2ccccc2)C(c2ccco2)C(C#N)=C(SCC(=O)Nc2cccc(C)c2C)N1 (stereo not drawn),17.9
2,O=C(c1cc(-c2ccccc2Cl)nc2ccccc12)N1CCC1,-12.4
3,COc1ccc(Nc2nc(N)nc(CSC(=S)N3CCN(C)CC3)n2)cc1,-12.5
4,O=C(O)c1ccc(Br)c(S(=O)(=O)N2CCCC2)c1,9.91
5,COc1ccc(NS(=O)(=O)c2cccc(C(=O)NNC(=O)CNC(=O)c3ccc(C)cc3)c2)cc1,-2.64
6,CC(C)(C)NCc1cccn1-c1sc2c(c1C#N)CCCC2,-13.4
7,COc1cc(/C=N/NC(=O)c2ccncc2)ccc1OC(=O)c1ccccc1Cl,-50.8
8,CCCOc1ccccc1-n1sc2c(c1=S)-c1cc(OC)cc3c1N(C(=O)C3=O)C2(C)C,18.5
9,Cc1nn(C)cc1C(=O)/C=C/c1ccc([N+](=O)[O-])cc1,-12.4
10,Cc1ccc(S(=O)(=O)NCC(=O)OCC(=O)c2cccs2)cc1,0.259
11,CN(C)C=O.CNC(=O)CSc1nc2nc(C)cc(C)n2n1,0.176
12,O=C(O)c1ccc(-n2nnnc2SCc2ccccc2)cc1,8.05
13,CC1Cc2ccccc2N1c1ncnc2c1nnn2Cc1ccccc1 (stereo not drawn),-0.652
14,Cc1cc(C)cc(NC(=S)NCCN(C2CCCCC2)C2CCCC2)c1,-69.6
15,COc1ccc(NC(=O)/C=C/c2ccc(OC(F)F)cc2)cn1,-24.7
16,CCN(C(=O)c1cc2c(=O)[nH]c3ccc(C)cc3c2s1)c1ccc(OC)cc1,9.09
17,Cc1ccc(N(Cc2cc(=O)[nH]c3ccccc23)C(=O)c2ccco2)cc1,-34.4
18,O=C(C1CCCCC1)N1CCCC(c2nc3c(nnn3Cc3ccccc3)c(=O)[nH]2)C1 (stereo not drawn),-8.73
19,NC(C(=O)O)c1cc(=O)[nH]o1 (stereo not drawn),13.4
20,Cn1c(CN2CCN(c3cccc(Cl)c3)CC2)nc2ccccc21,-44.7
21,O=C1C=C(NCc2ccco2)CCC1,16.7
22,O=[N+]([O-])c1ccc(N=Nc2c(Cl)cc(O)cc2Cl)cc1,18.2
23,O=C(Nc1ccc(F)cc1)c1cccc(C(=O)Nc2ccc(F)cc2)c1,-28.4
24,C=CCOc1ccc(/C=C/C(=O)OC(C)C(=O)Nc2ccc(NC(C)=O)cc2)cc1 (stereo not drawn),4.6
